For three compounds, outcome and AC50 results are on record in PubChem BioAssay (EPA / NIEHS).

Assay [1] deals with human Acid Phosphatase 1 (ACP1), ACP1 (gene 52) (UniProt P24666). Nature of the assay: NVS_ENZ_hACP1: NovaScreen (NVS) Enzymatic Assay for human Acid Phosphatase 1 (ACP1) (AID 2283136). In a few lines: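 Recombinant enzyme expressed in Sf9 cells, tested cell-free; activity read by fluorescence with electrophoretic mobility shift separation of substrate and product, 1.5 h after dosing. Primary screen in duplicate at 25 uM, actives then run in concentration series; loss of signal versus DMSO.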

Assay [2] has as its target human Caspase 5 (CASP5), CASP5 (gene 838) (UniProt P51878). In words: NVS_ENZ_hCASP5: NovaScreen (NVS) Enzymatic Assay for human Caspase 5 (CASP5) (AID 2283137). The gist of the method:
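Recombinant E. coli-expressed human caspase 5 in a cell-free enzyme assay; fluorescence intensity read 2 hours after chemical dosing. Single-concentration duplicate screen at 25 uM, then concentration-response up to 50 uM for hits; DMSO negative control.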

For assay [3], the target named is human Caspase 4 (CASP4), CASP4 (gene 837) (UniProt P49662). Nature of the assay: NVS_ENZ_hCASP4: NovaScreen (NVS) Enzymatic Assay for human Caspase 4 (CASP4) (AID 2283143). In a few lines: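 The cell-free assay used E. coli-expressed enzyme with a fluorogenic substrate, read 2 h after dosing. Signal loss was scored versus DMSO. Screening was in duplicate at 25 uM, then singleton concentration-response up to 50 uM.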

The structures appear in SMILES notation. Records with an inconclusive call do not appear. Active and inactive are the calls of the source. Rule for the calls: active = hit-call score of the fitted dose curve at least 0.9, where 1 is the maximum; inconclusive = response in the unintended direction; inactive = score below 0.9.

Sequence of human Caspase 4 (CASP4), CASP4 (gene 837) (P49662 whole entry, looked up): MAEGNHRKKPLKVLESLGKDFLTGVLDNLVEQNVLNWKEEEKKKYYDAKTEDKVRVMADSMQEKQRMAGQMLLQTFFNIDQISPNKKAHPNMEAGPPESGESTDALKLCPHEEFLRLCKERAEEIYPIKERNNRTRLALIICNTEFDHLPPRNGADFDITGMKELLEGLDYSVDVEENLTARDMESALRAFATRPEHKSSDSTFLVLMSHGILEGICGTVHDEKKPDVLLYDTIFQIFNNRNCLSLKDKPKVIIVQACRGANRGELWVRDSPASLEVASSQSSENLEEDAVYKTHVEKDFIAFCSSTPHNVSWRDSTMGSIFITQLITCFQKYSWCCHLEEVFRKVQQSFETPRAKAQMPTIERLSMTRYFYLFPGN
Sequence of human Caspase 5 (CASP5), CASP5 (gene 838) (P51878 whole entry, looked up): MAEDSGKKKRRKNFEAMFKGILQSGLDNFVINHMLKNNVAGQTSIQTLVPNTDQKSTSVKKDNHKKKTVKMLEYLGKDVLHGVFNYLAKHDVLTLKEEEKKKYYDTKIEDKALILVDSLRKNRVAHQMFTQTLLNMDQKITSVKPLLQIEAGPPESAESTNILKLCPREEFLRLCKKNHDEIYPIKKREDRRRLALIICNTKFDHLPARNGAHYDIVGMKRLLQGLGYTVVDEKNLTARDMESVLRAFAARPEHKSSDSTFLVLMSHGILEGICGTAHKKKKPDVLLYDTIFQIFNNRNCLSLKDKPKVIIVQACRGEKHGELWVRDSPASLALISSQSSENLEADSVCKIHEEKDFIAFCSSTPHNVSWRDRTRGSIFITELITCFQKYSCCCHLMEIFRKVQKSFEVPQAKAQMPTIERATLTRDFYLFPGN
Sequence of human Acid Phosphatase 1 (ACP1), ACP1 (gene 52) (P24666 whole entry, looked up): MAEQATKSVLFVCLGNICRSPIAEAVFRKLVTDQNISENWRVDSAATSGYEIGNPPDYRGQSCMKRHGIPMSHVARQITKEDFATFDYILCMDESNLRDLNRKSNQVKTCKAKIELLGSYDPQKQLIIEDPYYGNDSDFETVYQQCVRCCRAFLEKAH

As for `O=C(O)c1cc(N=Nc2ccc(S(=O)(=O)Nc3ccccn3)cc2)ccc1O`, the compound was classed as inactive in assay [1].
On to `CCOc1cccc(-n2cc(C(=O)N3CCN(c4cc(C(=O)O)c5ccccc5c4)CC3)nc2-c2ccc(C)cc2)c1`, for which the AC50 in assay [2] is 18.3 µM (active). In addition, in assay [3], the compound was classed as inactive.
On to `CN(C)c1ccc(N=NS(=O)(=O)O)cc1`, for which, in assay [3], the outcome was inactive.

Usually AC50 stands for the concentration at which the activity in the assay is half-maximal.
